According to PubChem BioAssay (NCI):
Compounds without any hit were thinned out: in the full panel of roughly 79,000, 15% have a hit. The source made the active and inactive calls. No stated cut-off is given here; in the data, active means growth inhibition above about 70%; inactive means the rest.

Experiments:
[1] = NCI Yeast Anticancer Drug Screen. Data for the rad14 strain (AID 159);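 further: 0% = growth of vehicle-treated control cultures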; details: S. cerevisiae rad14 strain growth inhibition, stronger effect = higher value
In short: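 DNA repair-defective yeast, compound-exposed; % growth inhibition derived by comparison with vehicle-treated controls.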

[2] = NCI Yeast Anticancer Drug Screen. Data for the sgs1 mgt1 strain (AID 161);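 further: 0% = growth of cultures given vehicle only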; details: S. cerevisiae sgs1 mgt1 strain, stronger effect = higher value
In short: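 This yeast growth screen uses a strain with defined DNA-repair lesions; compound-treated growth is compared with vehicle-treated growth.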

[3] = NCI Yeast Anticancer Drug Screen. Data for the CLN2oe strain (AID 163);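 further: 0% = growth of vehicle-only control cultures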; details: S. cerevisiae CLN2oe strain, stronger effect = higher value
In short: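 Cells of an engineered yeast line with disturbed cell-cycle regulation are treated with compound. Inhibition of growth is then calculated relative to the vehicle-treated reference.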

[4] = NCI Yeast Anticancer Drug Screen. Data for the cln2 rad14 strain (AID 165);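 further: 0% = growth equal to vehicle treated cultures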; details: S. cerevisiae cln2 rad14 strain, stronger effect = higher value
In short: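 Strain: cln2 rad14 yeast, altered in cell cycle control and DNA damage repair. Read-out: growth inhibition vs vehicle.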

[5] = NCI Yeast Anticancer Drug Screen. Data for the bub3 strain (AID 167); details: S. cerevisiae bub3 mutant strain, stronger effect = higher value
In short: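 In this screen, a yeast mutant lacking normal mitotic checkpoint function is challenged with compound. Relative growth versus vehicle gives the inhibition value.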

[6] = NCI Yeast Anticancer Drug Screen. Data for the wt2 strain (AID 169);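 further: 0% = growth of vehicle-treated yeast cultures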; details: S. cerevisiae wt2 strain growth inhibition, stronger effect = higher value
In short: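 Growth of compound-treated yeast is measured and expressed as inhibition relative to vehicle-only controls.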

[7] = NCI Yeast Anticancer Drug Screen. Data for the mlh1 strain (AID 171);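 further: 0% = growth of vehicle-treated control cultures of the same strain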; details: S. cerevisiae mlh1 strain growth inhibition, stronger effect = higher value
In short: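 Test agents were incubated with yeast bearing a defined DNA damage repair or cell cycle control alteration; values are growth inhibition normalised to vehicle-treated cultures.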

[8] = NCI Yeast Anticancer Drug Screen. Data for the sgs1 strain (AID 173);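 further: 0% = growth of vehicle-only control cultures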; details: S. cerevisiae sgs1 mutant, stronger effect = higher value
In short: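 Strain with an altered DNA repair or cell cycle pathway exposed to compound. Growth then measured. Value = inhibition versus vehicle control.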

[9] = NCI Yeast Anticancer Drug Screen. Data for the mlh1 rad18 strain (AID 175); details: S. cerevisiae mlh1 rad18 strain growth inhibition, stronger effect = higher value
In short: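 A repair-deficient yeast strain is exposed to test compound, and growth is scored relative to vehicle-treated controls.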

[10] = NCI Yeast Anticancer Drug Screen. Data for the rad18 strain (AID 177); details: S. cerevisiae rad18 mutant growth inhibition, stronger effect = higher value
In short: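 DNA-repair-defective yeast; compound treatment; growth inhibition scored against vehicle.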

[11] = NCI Yeast Anticancer Drug Screen. Data for the wt1 strain (AID 149);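 further: 0% = growth of vehicle-treated wt1 cultures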; details: S. cerevisiae wt1 strain (SPY 50644) growth inhibition, stronger effect = higher value
In short: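 wt1 strain grown with compound or vehicle; inhibition taken from the growth difference.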

[12] = NCI Yeast Anticancer Drug Screen. Data for the rad50EPP+ strain (AID 151);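 further: 0% = growth of vehicle-treated control cultures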; details: S. cerevisiae rad50 mutant strain, stronger effect = higher value
In short: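 Measured: growth inhibition of rad50EPP+ yeast. Reference: vehicle-treated controls. Screen uses strains with defined genetic alterations in DNA damage repair or cell cycle control.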

[13] = NCI Yeast Anticancer Drug Screen. Data for the rad50 strain (AID 155);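 further: 0% = growth of vehicle-only cultures of the same strain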; details: S. cerevisiae rad50 strain growth inhibition, stronger effect = higher value
In short: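 DNA repair mutant yeast, compound exposure, growth read-out; inhibition is taken relative to vehicle.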

[14] = NCI Yeast Anticancer Drug Screen. Data for the mec2-1 strain (AID 157); details: S. cerevisiae mec2-1 strain, stronger effect = higher value
In short: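 Compounds were applied to mec2-1 yeast cells. Their growth was then compared with that of vehicle-treated cultures to give growth inhibition.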

[15] = at 5.0 µM (retest, dose inferred, filed as 0.5)
[16] = at 50.0 µM (retest, dose inferred, filed as 5.0)

Measured: growth inhibition

O=C(c1ccccc1)[C@H]1Nc2ccc(Cl)cc2[C@H]2OCCC[C@@H]12
inactive: [2]; [15] -18% | [2]; [16] 33% | [2]; at 50.0 µM 40.5% | [3]; at 1.2 µM -14% | [3]; at 3.7 µM 2% | [3]; at 11.0 µM -10% | [3]; at 33.0 µM 23% | [4]; [15] 33% | [4]; [16] 44% | [4]; at 50.0 µM 32.6% | [5]; at 1.2 µM -22% | [5]; at 3.7 µM -7% | [5]; [15] 12% | [5]; at 11.0 µM 34% | [6]; at 1.2 µM -15% | [6]; at 3.7 µM -15% | [6]; at 11.0 µM -16% | [6]; at 33.0 µM 17% | [7]; at 1.2 µM -19% | [7]; at 3.7 µM -31% | [7]; at 11.0 µM -34% | [7]; at 33.0 µM 32% | [8]; at 1.2 µM 7% | [8]; at 3.7 µM 11% | [8]; at 11.0 µM 18% | [8]; at 33.0 µM 57% | [9]; [15] -24% | [9]; [16] 1% | [9]; at 50.0 µM 25.9% | [10]; at 1.2 µM -13% | [10]; at 3.7 µM -11% | [10]; at 11.0 µM -10% | [10]; at 33.0 µM 31%
active: [1]; at 100.0 µM 83% | [3]; at 100.0 µM 85% | [5]; at 33.0 µM 86% | [5]; [16] 93% | [5]; at 50.0 µM 82.5% | [5]; at 100.0 µM 95% | [6]; at 100.0 µM 81% | [7]; at 100.0 µM 91% | [8]; at 100.0 µM 94% | [10]; at 100.0 µM 92%

NC(=S)N1N=C2c3ccccc3CC[C@H]2[C@@H]1c1ccc(Cl)cc1
inactive: [11]; at 1.2 µM 11% | [11]; at 3.7 µM 9% | [11]; at 11.0 µM 31% | [11]; at 33.0 µM 46% | [12]; at 1.2 µM -14% | [12]; at 3.7 µM -10% | [12]; at 11.0 µM -14% | [12]; at 33.0 µM 8% | [12]; at 100.0 µM 37% | [13]; at 1.2 µM -6% | [13]; at 3.7 µM -2% | [13]; [15] -20% | [13]; at 11.0 µM 29% | [13]; at 33.0 µM 36% | [14]; at 1.2 µM -17% | [14]; at 3.7 µM 9% | [14]; [15] 7% | [14]; at 11.0 µM 23% | [14]; at 33.0 µM 58% | [1]; at 1.2 µM -28% | [1]; at 3.7 µM -20% | [1]; at 11.0 µM -10% | [1]; at 33.0 µM -3% | [2]; [15] -15% | [3]; at 1.2 µM -6% | [3]; at 3.7 µM -10% | [3]; at 11.0 µM 18% | [3]; at 33.0 µM 42% | [4]; [15] 12% | [5]; at 1.2 µM -12% | [5]; at 3.7 µM 9% | [5]; [15] 34% | [5]; at 11.0 µM 26% | [5]; at 33.0 µM 46% | [6]; at 1.2 µM 8% | [6]; at 3.7 µM 14% | [6]; at 11.0 µM 11% | [6]; at 33.0 µM 35% | [7]; at 1.2 µM 2% | [7]; at 3.7 µM 2% | [7]; at 11.0 µM 28% | [7]; at 33.0 µM 51% | [8]; at 1.2 µM 22% | [8]; at 3.7 µM 33% | [8]; at 11.0 µM 46% | [8]; at 33.0 µM 67% | [9]; [15] 7% | [10]; at 1.2 µM 1% | [10]; at 3.7 µM 8% | [10]; at 11.0 µM -9% | [10]; at 33.0 µM 45%
active: [11]; at 100.0 µM 90% | [13]; [16] 78% | [13]; at 50.0 µM 83% | [13]; at 100.0 µM 85% | [14]; [16] 90% | [14]; at 50.0 µM 85.8% | [14]; at 100.0 µM 88% | [1]; at 100.0 µM 82% | [2]; [16] 79% | [2]; at 50.0 µM 84.8% | [3]; at 100.0 µM 86% | [4]; [16] 91% | [4]; at 50.0 µM 84.7% | [5]; [16] 93% | [5]; at 50.0 µM 83.2% | [5]; at 100.0 µM 89% | [6]; at 100.0 µM 89% | [7]; at 100.0 µM 89% | [8]; at 100.0 µM 91% | [9]; [16] 93% | [9]; at 50.0 µM 80.2% | [10]; at 100.0 µM 89%
